For part of these data: Results with a measured potency or affinity are listed apart. Activity calls are given as the source filed them.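 Rule for the calls, unless noted: active = primary screen hit whose calcium fluorescence ratio, in both repeats, exceeds the weak agonist control mean by 3 SD; inactive = the rest.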
How the values were obtained:
[1] = system: TRPC4 beta (transient receptor potential cation channel C4), mouse; assay: TRPC4 cation channel opening, retest – cell-based, Fluo4 calcium, HEK293 TRPC4beta/mu-opioid, duplicates, 10 µM, confirmation (AID 2426;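 active = fluorescence ratio normalized to control raised more than 50% in primary screen plus both repeat runs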); settings: Fluo4 calcium fluorescence, at 10 µM; stronger effect = higher value
[2] = system: transient receptor potential cation channel C4 beta (TRPC4), mouse; assay: TRPC4 cation channel opening, second retest – cell-based, second round, Fluo4, HEK293 TRPC4beta/mu-opioid, 1 µM, confirmation (AID 2461;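 active = primary screen active and over 50% activation in each of two duplicate runs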); settings: Fluo4 calcium fluorescence, at 1 µM; stronger effect = higher value
[3] = system: TRPC4 (transient receptor potential cation channel C4 beta), mouse; assay: potentiation of DAMGO EC20 TRPC4 response – cell-based, second round, Fluo-4, HEK293 TRPC4beta/mu-opioid, 1 µM, confirmation (AID 2554;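 active = primary screen hit whose fluorescence ratio, in both repeats, exceeds the weak agonist control mean by 3 SD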); settings: DAMGO EC20, Fluo-4 calcium flux, at 1 µM; stronger effect = higher value
[4] = system: TRPC4 beta (transient receptor potential cation channel C4), mouse; assay: potentiation of DAMGO EC20 TRPC4 response – cell-based, Fluo-4, HEK293 TRPC4beta/mu-opioid, confirmation (AID 2555); settings: DAMGO EC20, Fluo-4 calcium flux, at 10 µM; stronger effect = higher value
[5] = target: Short transient receptor potential channel 4 (Mus musculus) (UniProt Q9QUQ5); assay: blockers of DAMGO-evoked TRPC4 calcium flux – cell-based, Fluo4, HEK293 TRPC4beta/mu-opioid, confirmation (AID 2636;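 active = calcium signal cut by more than 3 SD below the full-agonist control yet still positive, in both repeats and the earlier primary screen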); settings: at 10 µM; stronger effect = higher value
[6] = target: Short transient receptor potential channel 4 (Mus musculus) (UniProt Q9QUQ5); assay: blockers of DAMGO-evoked TRPC4 calcium flux – cell-based, second round, Fluo4, HEK293 TRPC4beta/mu-opioid, 1 µM, confirmation (AID 2637;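 active = calcium signal ratio cut to more than 3 SD under the fully stimulated control mean yet still positive, in both repeats and the primary screen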;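 for inhibition: percent of integrated ratio relative to wells lacking test compound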); settings: at 1 µM; stronger effect = higher value
[7] = target: Short transient receptor potential channel 4 (Mus musculus) (UniProt Q9QUQ5); assay: calcium entry via TRPC4 opening agents – cell-based, HEK293 TRPC4/mu-opioid, Fluo-4 calcium, dose response (AID 434937;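 active = primary screen activator hit with a dose response curve and TRPC4 channel activation at any tested dose; inactive = no activation, no dose response, or not a primary hit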)
[8] = target: Short transient receptor potential channel 4 (Mus musculus) (UniProt Q9QUQ5); assay: potentiation of DAMGO-evoked TRPC4 calcium signal – cell-based, HEK293 TRPC4/mu-opioid, Fluo-4 calcium, EC20 DAMGO, dose response (AID 434941;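 active = earlier screen potentiator hit that boosts the TRPC4 ion channel at some dose, with a dose response; inactive = no potentiation, no dose response, or not a prior hit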;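 note: calcium entry triggered by an EC20 dose of DAMGO at the co-expressed mu-opioid receptor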)
[9] = target: Short transient receptor potential channel 6 (Mus musculus) (UniProt Q61143); assay: TRPC6 blockade by TRPC4 inhibitor hits – cell-based, HEK293, membrane potential dye, duplicate, selectivity assay for TRPC4 inhibitor project, confirmation (AID 434948;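 active = active in primary screen and both duplicates, each dropping signal beyond three positive-control SD with fluorescence still positive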); settings: HEK293 TRPC6, membrane potential dye fluorescence, at 10 µM, stimulated with maximal-effect acetylcholine; stronger effect = higher value
[10] = target: Short transient receptor potential channel 6 (Mus musculus) (UniProt Q61143); assay: TRPC6 opening by TRPC4 activator hits – cell-based, HEK293, membrane potential dye, duplicate, selectivity assay for TRPC4 activator project, confirmation (AID 434950;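 active = membrane potential signal rise above negative control mean plus 3 SD in both duplicates, also active in the earlier TRPC4 screen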); settings: HEK293 TRPC6, membrane potential fluorescence, at 10 µM; activation: stronger effect = higher value; outcome: activation
[11] = target: Short transient receptor potential channel 6 (Mus musculus) (UniProt Q61143); assay: positive modulators of mouse TRPC6 channel – HEK293 cells, membrane potential dye, duplicate, selectivity assay for TRPC4 potentiator project, confirmation (AID 434952;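 active = compound raising the membrane signal above positive-control mean plus 3 SD in both repeats, and a primary screen hit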); settings: HEK293 TRPC6, membrane potential dye fluorescence, at 10 µM, maximal acetylcholine added after compound; stronger effect = higher value
[12] = target: Short transient receptor potential channel 4 (Mus musculus) (UniProt Q9QUQ5); assay: calcium flux activators in TRPC4/5HT1a cells, counter-screen for TRPC4 activator project, cell-based, second counter screen, HEK293 TRPC4/5HT1a, Fluo-4 (AID 434977;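 active = calcium signal rise above buffer-control mean plus 5 SD in both duplicates, and also a hit in the primary screen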); settings: Fluo-4 calcium flux, at 10 µM; stronger effect = higher value
[13] = serotonin-gated TRPC4 signal block – cell-based, second counter screen, HEK293 TRPC4/5HT1a, Fluo-4, counter-screen for TRPC4 inhibitor project, confirmation (AID 434978;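 active = primary screen active whose calcium signal fell more than 3 SD beyond the full-serotonin control mean in both duplicate plates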;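 for outcome: serotonin given first at submaximal then at maximal dose after compound preincubation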); settings: Fluo-4 calcium flux, at 10 µM, serotonin added to trigger calcium flux; stronger effect = higher value
[14] = system: TRPC4 (mouse), co-expressed with 5HT1a in HEK293; assay: enhancement of serotonin-evoked TRPC4 response – cell-based, second counter screen, HEK293 TRPC4/5HT1a, Fluo-4, counter-screen for TRPC4 potentiator project, confirmation (AID 434979;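 active = signal rise over 3 SD above mean of control wells given weak agonist, in both repeats and first screen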); settings: Fluo-4 calcium flux, at 10 µM, serotonin added at its EC20 dose; stronger effect = higher value
[15] = nonspecific calcium rise without TRPC4 – cell-based, HEK293 mu-opioid receptor line, counter-screen for TRPC4 activator project, confirmation (AID 449723;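 active = hit in primary screen, with calcium signal over 5 SD above buffer well mean in both duplicates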;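 note: counter screen cells carry the mu-opioid receptor alone and lack TRPC4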); settings: HEK293 mu-opioid cells, Fluo-4 calcium fluorescence, at 10 µM; stronger effect = higher value
[16] = nonspecific potentiation of DAMGO calcium response – cell-based, HEK293 mu-opioid receptor line, counter-screen for TRPC4 allosteric potentiator project, confirmation (AID 449724;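 active = calcium signal rise more than 3 SD above the low-dose agonist control mean, in both duplicate plates and the primary screen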); settings: HEK293 mu-opioid receptor cells, Fluo-4 calcium flux, at 10 µM, compound added before EC20 DAMGO stimulus; stronger effect = higher value

Measured: inhibition

Chain of Short transient receptor potential channel 6 (Mus musculus) (Q61143 whole entry, looked up): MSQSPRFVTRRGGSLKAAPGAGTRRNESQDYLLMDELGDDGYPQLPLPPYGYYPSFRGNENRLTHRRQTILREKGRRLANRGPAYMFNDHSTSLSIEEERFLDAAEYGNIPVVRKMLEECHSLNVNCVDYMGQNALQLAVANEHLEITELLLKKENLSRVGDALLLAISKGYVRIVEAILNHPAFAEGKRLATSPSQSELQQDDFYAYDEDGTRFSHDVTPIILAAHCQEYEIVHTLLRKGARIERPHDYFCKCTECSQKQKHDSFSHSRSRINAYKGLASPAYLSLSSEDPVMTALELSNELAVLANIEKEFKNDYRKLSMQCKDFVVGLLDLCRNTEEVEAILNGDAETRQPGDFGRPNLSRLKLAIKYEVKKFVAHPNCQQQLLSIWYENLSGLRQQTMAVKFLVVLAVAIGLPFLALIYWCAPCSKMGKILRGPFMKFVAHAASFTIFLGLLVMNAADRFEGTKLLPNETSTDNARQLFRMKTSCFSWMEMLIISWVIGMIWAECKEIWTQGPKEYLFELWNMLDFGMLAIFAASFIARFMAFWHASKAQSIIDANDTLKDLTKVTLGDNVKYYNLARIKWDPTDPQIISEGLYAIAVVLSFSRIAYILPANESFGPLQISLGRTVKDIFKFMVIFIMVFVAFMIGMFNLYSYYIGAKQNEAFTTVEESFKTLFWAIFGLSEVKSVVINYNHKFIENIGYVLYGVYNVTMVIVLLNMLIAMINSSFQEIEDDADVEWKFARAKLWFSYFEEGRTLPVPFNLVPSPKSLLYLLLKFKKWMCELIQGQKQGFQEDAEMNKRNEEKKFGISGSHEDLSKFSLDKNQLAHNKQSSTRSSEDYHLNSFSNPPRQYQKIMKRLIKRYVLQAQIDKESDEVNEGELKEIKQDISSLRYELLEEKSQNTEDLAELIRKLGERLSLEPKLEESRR
Chain of Short transient receptor potential channel 4 (Mus musculus) (Q9QUQ5 whole entry, looked up): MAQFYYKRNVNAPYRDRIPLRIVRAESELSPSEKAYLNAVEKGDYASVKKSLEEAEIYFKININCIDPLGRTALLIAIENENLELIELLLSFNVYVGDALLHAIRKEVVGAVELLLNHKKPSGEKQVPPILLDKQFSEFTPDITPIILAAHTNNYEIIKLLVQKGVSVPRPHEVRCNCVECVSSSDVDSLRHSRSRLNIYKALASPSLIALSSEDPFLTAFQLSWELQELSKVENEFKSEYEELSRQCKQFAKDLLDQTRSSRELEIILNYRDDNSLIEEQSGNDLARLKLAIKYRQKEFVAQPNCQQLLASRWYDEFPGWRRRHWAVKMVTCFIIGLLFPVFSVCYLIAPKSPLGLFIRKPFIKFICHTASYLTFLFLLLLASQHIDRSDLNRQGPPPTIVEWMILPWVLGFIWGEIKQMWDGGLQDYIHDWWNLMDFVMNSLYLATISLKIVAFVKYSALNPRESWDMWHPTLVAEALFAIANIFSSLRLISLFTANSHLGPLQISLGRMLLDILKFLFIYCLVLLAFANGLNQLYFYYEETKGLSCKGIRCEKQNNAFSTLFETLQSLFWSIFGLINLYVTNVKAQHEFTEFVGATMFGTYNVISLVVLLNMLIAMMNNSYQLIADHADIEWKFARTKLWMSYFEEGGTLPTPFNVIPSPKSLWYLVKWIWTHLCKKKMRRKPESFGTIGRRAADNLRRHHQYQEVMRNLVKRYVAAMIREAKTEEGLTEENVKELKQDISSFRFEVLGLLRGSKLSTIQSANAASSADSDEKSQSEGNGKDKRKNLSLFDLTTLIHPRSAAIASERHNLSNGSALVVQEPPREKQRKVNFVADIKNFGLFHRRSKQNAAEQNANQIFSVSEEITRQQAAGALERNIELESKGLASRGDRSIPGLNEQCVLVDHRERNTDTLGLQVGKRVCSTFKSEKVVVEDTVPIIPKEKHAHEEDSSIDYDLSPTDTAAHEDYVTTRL

O=C(O)CN1C(c2ccccc2O)Nc2ccc(Br)cc2C1c1ccccc1 (stereo not given)
active: [5] 96% | [6] 45% | [13] 13.5%
inactive: [1] | [2] | [3] | [4] | [7] | [8] | [9] | [10] | [11] | [12] | [14] | [15] | [16]

O=C1CN=C(Nc2cccc(C(F)(F)F)c2)N1C1CCCC1
active: [5] 94% | [13] 26.8%
inactive: [1] | [2] | [3] | [4] | [6] | [7] | [8] | [9] | [10] | [11] | [12] | [14] | [15] | [16]

c1ccc(CN2CCN(Cc3c[nH]c4ccccc34)CC2)cc1
active: [5] 88% | [13] 31.6%
inactive: [1] | [2] | [3] | [4] | [6] | [7] | [8] | [9] | [10] | [11] | [12] | [14] | [15] | [16]

C=CCc1ccccc1OCC(CN1CCCCC1)OC(C)=O (stereo not given)
active: [5] 74% | [6] 43%
inactive: [1] | [2] | [3] | [4] | [7] | [8] | [9] | [10] | [11] | [12] | [13] | [14] | [15] | [16]

COc1cccc(/C=C2\SC(=S)N(NS(=O)(=O)c3ccc(C)cc3)C2=O)c1OC
active: [5] 95% | [13] 4.07%
inactive: [1] | [2] | [3] | [4] | [6] | [7] | [8] | [9] | [10] | [11] | [12] | [14] | [15] | [16]

O=C(Nc1ccccc1)N1CCN2C(=O)c3ccccc3C12c1ccccc1 (stereo not given)
inactive: [1] | [2] | [3] | [4] | [7] | [8] | [9] | [10] | [11] | [12] | [13] | [14] | [15] | [16]
active: [5] 85% | [6] 62%

CN1CCN(c2nc3c(c(=O)n(C)c(=O)n3C)n2CC(=O)C23CC4CC(CC(C4)C2)C3)CC1
inactive: [1] | [2] | [3] | [4] | [7] | [8] | [9] | [10] | [11] | [12] | [14] | [15] | [16]
active: [5] 92% | [6] 63% | [13] 17%

c1ccc2c(N3CCCCC3)nc(N3CCOCC3)nc2c1
inactive: [1] | [2] | [3] | [4] | [6] | [7] | [8] | [9] | [10] | [11] | [12] | [14] | [15] | [16]
active: [5] 84% | [13] 30.8%

COc1ncnc2sc3c(c12)CCCC3
inactive: [1] | [2] | [3] | [4] | [6] | [7] | [8] | [9] | [10] | [11] | [12] | [13] | [14] | [15] | [16]
active: [5] 93%

O=C(O)c1ccc(N/N=C/c2ccc(-c3cccc(Cl)c3)o2)cc1
active: [5] 87% | [6] 42%
inactive: [1] | [2] | [3] | [4] | [7] | [8] | [9] | [10] | [11] | [12] | [13] | [14] | [15] | [16]

N#C/C(=N\Nc1cccc([N+](=O)[O-])c1)C(=O)c1ccc(Br)cc1
active: [5] 98% | [9] 21.5% | [13] 12.4%
inactive: [1] | [2] | [3] | [4] | [6] | [7] | [8] | [10] | [11] | [12] | [14] | [15] | [16]

Cc1nc(N2CCN(c3ccccn3)CC2)c2c(C)c(C(=O)N3CCN(c4ccccc4F)CC3)sc2n1
inactive: [1] | [2] | [3] | [4] | [6] | [7] | [8] | [9] | [10] | [11] | [12] | [13] | [14] | [15] | [16]
active: [5] 93%

CCCc1nc2ccccc2n1Cc1ccccc1OC
active: [5] 88% | [13] 32.4%
inactive: [1] | [2] | [3] | [4] | [6] | [7] | [8] | [9] | [10] | [11] | [12] | [14] | [15] | [16]

COc1ccc(C)cc1N(C(=O)c1snc(C(N)=O)c1N)C(C(=O)NC1CCCC1)c1ccc(F)cc1 (stereo not given)
inactive: [1] | [2] | [3] | [4] | [7] | [8] | [9] | [10] | [11] | [12] | [14] | [15] | [16]
active: [5] 91% | [6] 67% | [13] 41.2%

CC1CCN(CCCOc2ccc(OCc3ccccc3)cc2)CC1
inactive: [1] | [2] | [3] | [4] | [6] | [7] | [8] | [9] | [10] | [11] | [12] | [14] | [15] | [16]
active: [5] 96% | [13] 22.7%

Source: PubChem BioAssay
